The full list was thinned out, with hits kept by preference.
CBX7 AlphaScr = blocks human CBX7 binding to H3K27me3 peptide; O95931; AlphaScreen His6-CBX7 / biotin-H3K27me3 peptide binding; stronger effect = lower value; normalised signal (fraction of DMSO) (no concentration beside the values); actives 1.1% (n = 66,000); AID 1224903; in the data active = normalised signal below about 0.5
Target sequence (O95931 whole entry, looked up): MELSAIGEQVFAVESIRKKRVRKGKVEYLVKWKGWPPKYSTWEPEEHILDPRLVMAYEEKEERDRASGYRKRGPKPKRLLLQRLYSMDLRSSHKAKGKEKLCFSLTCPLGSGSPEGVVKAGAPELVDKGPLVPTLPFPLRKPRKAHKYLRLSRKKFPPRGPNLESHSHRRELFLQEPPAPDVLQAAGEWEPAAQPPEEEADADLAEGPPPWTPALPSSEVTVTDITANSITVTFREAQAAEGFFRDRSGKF
* = called active by the depositor.

Screening COc1ccc(OCCn2c(=N)n(CC(N)=O)c3ccccc32)cc1 returned CBX7 AlphaScr 0.95.
CCOc1cc2c(cc1OCC)C1C(C(=O)Nc3cc(C)ccn3)c3ccccc3C(=O)N1CC2 (centres undefined) was read as CBX7 AlphaScr 0.192*.
Cc1cccc(NC(=O)CSc2nccn2-c2ccc(Cl)cc2)c1 was read as CBX7 AlphaScr 0.449*.
`CN1CCN(C(=O)c2nn3c(c2Cl)NC(c2ccccc2)CC3C(F)(F)F)CC1` (centres undefined) gave CBX7 AlphaScr 1.11.
`O=C(Nc1ccc2oc(-c3ccncc3)nc2c1)c1ccc(-c2ccc(F)cc2)o1` gave CBX7 AlphaScr 0.405*.
For Cc1[nH]c2ccc(-c3nnc(SCCO)n3-c3ccc(Br)cc3)cc2c1C the results were CBX7 AlphaScr 0.455*.
CCOCCn1cnc2sc(C(=O)Nc3ccc(F)cc3Cl)c(C)c2c1=O was read as CBX7 AlphaScr 1.02.
Screening Cc1ccc2nc(-c3cccnc3)c(Nc3ccccc3)n2c1 returned CBX7 AlphaScr 1.09.
Cc1ccc(S(=O)(=O)NC(C)(C)CNC(c2ccccc2)c2ccccc2)cc1 was read as CBX7 AlphaScr 0.705.
For O=C1c2ccccc2C(Nc2ccc(Br)cc2)N1c1cccnc1 (centres undefined) the results were CBX7 AlphaScr 1.05.
`COc1ccc(-c2nc3ncccn3c2Nc2ccc(C)cc2)cc1` gave CBX7 AlphaScr 1.03.
For Cc1nc2ccc(C(=O)NCCCN(C)C)cc2nc1C the results were CBX7 AlphaScr 0.978.
Screening CCOc1ccc(NC(=O)CC2C(=O)N(Cc3ccccc3)C(C)c3nc4ccccc4n32)cc1 (centres undefined) returned CBX7 AlphaScr 1.05.
`CCc1nnc(NC(=O)c2ccc(S(=O)(=O)N3CCCCC3C)cc2)o1` (centres undefined) gave CBX7 AlphaScr 0.783.
O=C(Nc1ccc(Br)cc1)c1nc[nH]c1C(=O)O was read as CBX7 AlphaScr 0*.
For CCN(CCNc1cc(C)nc2c(-c3ccccc3OC)c(C)nn12)c1ccccc1 the results were CBX7 AlphaScr 0.851.
Screening Cc1ccc(CCNC(=O)CN2C(=O)COc3ccc(C(C)(C)C)cc32)cc1 returned CBX7 AlphaScr 0.821.
`O=C(NCCc1ccccc1)C1(c2ccccc2)CCOCC1` gave CBX7 AlphaScr 1.1.
Cc1ccc(-c2[nH]c(-c3c[nH]c4ccccc34)nc2-c2ccccc2)cc1 was read as CBX7 AlphaScr 0.377*.
Screening CCOc1ccccc1Cc1nc2ccccc2[nH]c1=O returned CBX7 AlphaScr 0.985.
`O=c1nc(-c2ccccc2)c2cc(Br)ccc2[nH]1` gave CBX7 AlphaScr 0.954.
Screening CC(=O)Nc1ccc(NS(=O)(=O)c2ccc3[nH]cc(C(=O)O)c(=O)c3c2)cc1 returned CBX7 AlphaScr 0.663.
Screening O=c1[nH]c2ccc(S(=O)(=O)Nc3cccc(F)c3)cc2[nH]c1=O returned CBX7 AlphaScr 0.991.
`CCOc1cc2c(cc1OCC)C1C(C(=O)Nc3ccccc3C)c3ccccc3C(=O)N1CC2` (centres undefined) gave CBX7 AlphaScr 1.06.
CC1CCN(S(=O)(=O)c2ccc(NC(=O)c3ccc(C(C)(C)C)cc3)cc2)CC1 was read as CBX7 AlphaScr 1.07.
CC(C)(C)c1ccc2c(c1)N(CC(=O)NCCc1ccccc1)C(=O)CO2 was read as CBX7 AlphaScr 0.407*.
`CCc1nnc(NC(=O)c2ccc(S(=O)(=O)N(C)C)cc2)o1` gave CBX7 AlphaScr 0.0418*.
`COc1ccc(-n2ccnc2SCC(=O)Nc2cccc(C)c2)cc1` gave CBX7 AlphaScr 0.615.
Cc1[nH]c2ccc(-c3nnc(SCCc4ccccc4)n3-c3ccccc3)cc2c1C was read as CBX7 AlphaScr 0.783.
For O=S(=O)(Nc1cccc(-c2cn3ccccc3n2)c1)c1cccc(C(F)(F)F)c1 the results were CBX7 AlphaScr 1.03.
For COc1ccc(CNc2nc(SCC(=O)Nc3cc(C)[nH]n3)nc3ccccc23)cc1 the results were CBX7 AlphaScr 0.373*.
`CCCNC(=O)c1ccc2c(c1)N(Cc1ccc(Cl)cc1)C(=O)c1ccccc1S2(=O)=O` gave CBX7 AlphaScr 0.966.
`CCOC(=O)c1cnc2ccc(C)cc2c1Nc1ccc(OCC)cc1` gave CBX7 AlphaScr 0.932.
Screening COc1ccccc1-n1cnc2cc(NCc3ccc(Cl)cc3)ccc21 returned CBX7 AlphaScr 0.714.
CC(NS(=O)(=O)c1ccc(F)cc1)C(c1cccs1)N1CCN(c2ccccc2)CC1 (centres undefined) was read as CBX7 AlphaScr 0.864.
For CCc1nnc(NC(=O)c2ccc(S(=O)(=O)N(C)C3CCCCC3)cc2)o1 the results were CBX7 AlphaScr 0.0649*.
`CCOC(=O)c1c(NC(=O)COc2cc(Cl)ccc2Cl)sc2c1CCC2` gave CBX7 AlphaScr 0.961.
CCc1ccc2oc(-c3ccc(NC(=O)c4cc(OC)cc(OC)c4)cc3)nc2c1 was read as CBX7 AlphaScr 0.952.
CN(C1CCCCC1)S(=O)(=O)c1ccc(C(=O)Nc2nnc(-c3cccs3)o2)cc1 was read as CBX7 AlphaScr 0.923.
Screening O=C(Nc1nnc(C2CC2)o1)c1ccc(S(=O)(=O)N2CCCCC2)cc1 returned CBX7 AlphaScr 0.0124*.
Screening CCCn1c(=O)c(C(=O)NCc2cccnc2)c(O)c2ccccc21 returned CBX7 AlphaScr 0.958.
Screening COc1ccc(-c2cn3c(C)c(C(=O)Nc4ccc(F)cc4F)sc3n2)cc1 returned CBX7 AlphaScr 0.918.
CC(C)(C)c1ccc2c(c1)N(CC(=O)NCCN1CCN(Cc3ccccc3)CC1)C(=O)CO2 was read as CBX7 AlphaScr 0.977.
For O=C(Nc1nc(SCc2ccccc2Cl)ns1)c1ncn[nH]1 the results were CBX7 AlphaScr 0.0529*.
For CCc1nnc(NC(=O)c2ccc(S(=O)(=O)N3CC(C)CC(C)C3)cc2)o1 (centres undefined) the results were CBX7 AlphaScr 0.698.
CCC(=O)N1c2ccc(S(=O)(=O)CCC(=O)Nc3nc(C)cs3)cc2CC1C (centres undefined) was read as CBX7 AlphaScr 0.978.
Screening CC(C)c1ccc(CNc2ccc3oc(-c4ccccc4)nc3c2)cc1 returned CBX7 AlphaScr 1.41.
Screening O=C1c2ccccc2C(Nc2cccnc2)N1c1cccnc1 (centres undefined) returned CBX7 AlphaScr 0.0687*.
Screening Clc1ccc2nc(-c3ccccn3)c(Nc3ccccc3)n2c1 returned CBX7 AlphaScr 0.591.
`COc1cc(Nc2nc(SCC(=O)Nc3cc(C)[nH]n3)nc3ccccc23)cc(OC)c1` gave CBX7 AlphaScr 1.04.
`Fc1ccc(OCc2nn3c(-c4ccccc4)nnc3s2)cc1` gave CBX7 AlphaScr 1.02.
`Cc1ccc(C(=O)NCCc2nc(-c3ccccc3)cs2)cc1` gave CBX7 AlphaScr 1.08.
`Cc1cc(=O)n2nc(N3CCC(C(=O)NCc4ccccc4C)CC3)sc2n1` gave CBX7 AlphaScr 1.16.
Screening O=C(CN1CCCCC1)Nc1c2c(nc3ccccc13)N(c1cccc(Cl)c1)CC2 returned CBX7 AlphaScr 0.995.
Screening COc1ccc(N2CCN(CCCNC(=O)CC3Oc4ccccc4NC3=O)CC2)cc1 (centres undefined) returned CBX7 AlphaScr 0.865.

Bioassay records as filed in PubChem BioAssay.
